The structures appear in SMILES notation. Where “and” joins values, the source holds several entries; their conditions need not be identical. Identical values can stand only once. Hit rate of the full screen: of about 16,000 compounds, about 5,800 (36%) were called active. Another 23% or so got no clear call; they are omitted. The call rests on the fitted dose curve; in most records, active means well fitted curve in the direction sought with a large enough effect; inconclusive means small, poorly fitted or top-dose-only effect, or effect the other way; inactive means no such curve, though single readings can be large or run the other way. The list shows a part of the results. Some structures have more than one record in an assay (separate samples or runs), and their calls can disagree.

What is called AC50 is the concentration giving half of the maximal activity seen.
On the % scale 0 is the no-effect control and ±100 the full control effect.

This assay deals with Cytochrome P450 2C19 (Homo sapiens) (UniProt P33261). Description: Cytochrome panel assay with activity outcomes. Conditions: recombinant CYP, pro-luciferin dealkylation, luminescence, p450-cyp2c19; series mostly up to 57.1 µM.
Cytochrome P450 2C19 (Homo sapiens), sequence (P33261 whole entry, looked up): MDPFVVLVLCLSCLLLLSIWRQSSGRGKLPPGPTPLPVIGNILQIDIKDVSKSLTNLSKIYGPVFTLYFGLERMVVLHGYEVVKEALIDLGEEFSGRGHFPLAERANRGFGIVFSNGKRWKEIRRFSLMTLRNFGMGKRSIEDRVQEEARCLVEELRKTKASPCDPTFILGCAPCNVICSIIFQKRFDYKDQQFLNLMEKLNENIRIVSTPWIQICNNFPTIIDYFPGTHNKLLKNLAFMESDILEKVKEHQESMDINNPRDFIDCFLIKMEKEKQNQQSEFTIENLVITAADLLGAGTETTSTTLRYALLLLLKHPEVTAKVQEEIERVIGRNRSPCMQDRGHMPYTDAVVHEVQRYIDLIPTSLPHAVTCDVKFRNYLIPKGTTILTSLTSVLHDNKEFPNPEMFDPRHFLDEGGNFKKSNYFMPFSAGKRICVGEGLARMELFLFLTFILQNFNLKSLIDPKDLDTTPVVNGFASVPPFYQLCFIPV
On to `CCCCNC(=O)NS(=O)(=O)c1ccc(C)cc1`, for which the AC50 entry is “inactive”.
Same read-out and setting: then `Cc1ccc2nc(Nc3nc(-c4ccccc4)cc(=O)[nH]3)nc(C)c2c1`, with 3.16 µM (active).
On the same count and under the same terms, the figure for `C=CCNC(=O)c1csc(-c2ccccc2)n1` is 10 µM (active); for `CCOC(OCC)P(=O)(O)CCCNCc1ccc(Cl)c(Cl)c1` it is “inactive”.
On the same count and under the same terms, the entry for `Cc1cccc(NC(=S)N2CCC(N(C)CC3CCCO3)CC2)c1C` (stereo not given) is “inactive”; for `COC(=O)c1c(C)nc2ccccc2c1C(=O)O` it is “inactive”.
For `COC(=O)c1nn(-c2ccccc2)c(=O)cc1Oc1ccccc1`, the AC50 was 14.1 µM (active).
The same measure, in the same setting: then `O=C(c1ccncc1)N1CCC[C@@]2(CCN(c3ccccc3)C2)C1`, with “inactive”; and `Cc1ccc(C)c(-c2nn(-c3cc(N4CCN(CCO)CC4)ccc3[N+](=O)[O-])c(=O)c3ccccc23)c1`, with “inactive”.
On to `c1cn(-c2ncnc3ccc(-c4ccoc4)cc23)cn1`, for which the AC50 is 10 µM (active).
Same read-out and setting: the entry for `O=C(c1cnccn1)N1CCC2(CC1)CN(c1ccccc1)C2` is “inactive”; for `COc1ccc2c(Cl)c(C(=O)NCCCn3ccnc3)sc2c1Cl` it is 0.794 µM (active).
Still for that read-out and setting: the entry for `CCOC(=O)Nc1ccc(C(=O)NCC2CCCO2)cc1` (stereo not given) is “inactive”; for `CCNc1ncc2nc(-c3ccc(F)cc3)c(=O)n(CCOC)c2n1` it is “inactive”.
On to `c1ccc2sc(SCN(C3CCCCC3)C3CCCCC3)nc2c1`, for which the activity, negative = inhibition was -38.6% [at 11.4 µM] (inactive).
In the case of `Cc1nn(C)c(C(=O)NNC(=S)Nc2ccc(Cl)cc2)c1[N+](=O)[O-]`, the AC50 entry was “inactive”.
On the same count and under the same terms, then `O=C(Nc1ccccc1)c1cc([N+](=O)[O-])ccc1Cl`, with 0.794 µM (active); and `CC(C)(C)CC(C)(C)c1ccc(OCOCCOCCO)c(Cc2cc(C(C)(C)CC(C)(C)C)cc(Cc3cc(C(C)(C)CC(C)(C)C)ccc3OCOCCOCCO)c2OCOCCOCCO)c1`, with “inactive”.
Same read-out and setting: the entry for `CCc1cccc2c3c([nH]c12)[C@@](CC)(CC(=O)O)OCC3` is “inactive”; for `CSC(=NC#N)N1CCN(c2ccc(Cl)cc2)CC1` it is 0.708 µM (active).
The same measure, in the same setting: then `CN=C(NC#N)NCCSC[C@H]1N=CN=C1C`, with “inactive”; and `N#Cc1c(NC(=O)C2CC(c3ccccc3Cl)=NO2)sc2c1CCC2` (stereo not given), with 2 µM (active).
Regarding `COCCNc1nc(-c2ccc(N(C)C)cc2)nc2ccccc12`, the AC50 was 15.8 µM (active).
Still for that read-out and setting: the entry for `CCOc1ccc(-n2ccnc2SCC(=O)Nc2nnc(C)s2)cc1` is “inactive”; for `COc1cccc(-c2ccc3ncnc(N4CCOCC4)c3c2)c1` it is 3.98 µM (active); for `Cc1scc2c1N(C(=O)CN1CCN(C)CC1)c1ccccc1NC2=O` it is “inactive and 3.98 µM (active)”.
The same measure, in the same setting: the entry for `Cc1cc(N)c2ccccc2[n+]1CCCCCCCCCC[n+]1c(C)cc(N)c2ccccc21` is “inactive”.
As for `COc1cccc(-c2cncnc2NCc2ccccc2)c1`, the AC50 was 1.58 µM (active).
Consider `C#CCSc1n[nH]c(-c2ccco2)n1`, for which the activity, negative = inhibition is 0.772% [at 11.4 µM] (inactive).
As to `O=C(Nc1ccccc1C(=O)NCCc1ccccc1)c1ccco1`, the AC50 is 8.91 µM (active).
Same read-out and setting: then `FC(F)(F)c1ccccc1-c1nc(NCCN2CCOCC2)c2ccccc2n1`, with “inactive”.
Regarding `Cc1cccc(CNc2cc(-c3cccc(C#N)c3)ncn2)c1`, the AC50 was 6.31 µM (active).
`Cc1n[nH]c(=O)nc1NCc1ccccc1Cl`: the AC50 was 28.2 µM (active).
In the case of `OC[C@@H]1NC[C@@H](O)[C@@H](O)[C@H]1O`, the AC50 entry was “inactive”.
Same read-out and setting: the entry for `CCCC(=O)Nc1nc2n(n1)C(c1ccccc1)CC(=O)N2` (stereo not given) is “inactive”; for `CC(=O)Nc1ccc(S(=O)(=O)NC(CC(=O)NCCC2=CCCCC2)C(C)C)cc1` (stereo not given) it is 10 µM (active); for `Cn1c(C(=O)N2COCC2(C)C)cc2c(=O)n3ccccc3nc21` it is “inactive”.
On the same count and under the same terms, the figure for `O=C(Cc1ccccc1[N+](=O)[O-])NCCSCc1c(F)cccc1Cl` is 2.51 µM (active).
Turning to `FC(F)(F)c1nc2nc(Cl)c(Cl)nc2n1CCCN1CCOCC1`, the activity, negative = inhibition is -10.6% [at 11.4 µM] (inactive).
The same measure, in the same setting: then `Fc1cccc(F)c1C(Nc1nncs1)Nc1nncs1`, with 7.56% [at 11.4 µM] (inactive).
Consider `CCCCn1nc2cc(C(=O)NCCCCc3ccccc3)ccc2c1OCC`, for which the AC50 was 22.4 µM (active).
Same read-out and setting: the figure for `Cc1ccccc1-c1cncnc1NCc1cccnc1` is 0.398 µM (active).
For the compound `Cc1cccc(NC(=S)NC(=O)c2cc(-c3ccccc3)nc3ccccc23)c1`, the AC50 was 1.58 µM (active).
For `COc1ccc(S(=O)(=O)N2CCN(CC(=O)Nc3cccc(F)c3)CC2)cc1`, the concentration at half-maximal activity (AC50) is 4.47 µM (active).
Still for that read-out and setting: then `C=CCSc1nc2ccccc2c(=O)n1Cc1ccco1`, with 1 µM (active).
Still for that read-out and setting: the entry for `Cc1nc2cnc(N3CCOCC3)nc2n(Cc2cccs2)c1=O` is “inactive”.
`COc1ccccc1CNc1nc(-c2cccc(C#N)c2)nc2ccccc12`: the concentration at half-maximal activity (AC50) was 3.98 µM (active).
`Clc1ccc(Sc2cc(N3CCOCC3)nc(-c3ccccc3)n2)cc1`: the AC50 was 3.55 µM (active).
Same read-out and setting: then `NS(=O)(=O)c1cc2c(cc1Cl)NC(CSCc1ccccc1)=NS2(=O)=O`, with “inactive”.
Turning to `Cn1sc(NC(=O)c2ccccc2Cl)nc1=O`, the AC50 was 14.1 µM (active).
Still for that read-out and setting: then `Cc1ccnn2cc3c(=O)n(C)c(=O)n(C)c3c12`, with “inactive”; and `COCC(=O)N1CCC2(CC1)CCN(C(=O)Nc1cccc(F)c1)CC2`, with “inactive”; and `Nc1nnc(C(c2ccccc2)c2ccccc2)s1`, with 22.4 µM (active).
The same measure, in the same setting: then `O=C(Nc1ccccc1)c1ccccc1CC[N+](=O)[O-]`, with 17.8 µM (active).
In the case of `O=C(O)CCC(=O)c1ccc(Cl)cc1`, the activity, negative = inhibition is 22.7% [at 11.4 µM] (inactive).
On the same count and under the same terms, then `CC(C)[C@H](Sc1nc(N)nc2nc[nH]c12)C(=O)O`, with 22.9% [at 11.4 µM] (inactive).
Same read-out and setting: then `CO[C@@H](C(C)C)[C@@H](C)[C@@H]1OC(=O)C[C@@H]1O`, with 2.42% [at 11.4 µM] (inactive).
Take `COc1ccc(-c2nc3cnc(N4CCNCC4)nc3n(C3CC3)c2=O)cc1`: the AC50 entry was “inactive”.
For the compound `CCOc1cc(NC(=O)C2CCCCC2)c(OCC)cc1NC(=O)c1ccco1`, the half-maximal activity concentration (AC50) is 7.94 µM (active).
In the case of `CN1CCN(CC(=O)N2c3ccccc3C(=O)Nc3cccnc32)CC1`, the AC50 entry is “inactive”.
The same measure, in the same setting: then `O=S(=O)(c1ccccc1)N1CCC2(CC1)CN(Cc1ccccc1)C2`, with “inactive”; and `O=C(c1ccco1)N1CCC[C@@]2(CCN(c3ccccc3)C2)C1`, with 5.01 µM (active).
On the same count and under the same terms, the figure for `CCn1c(C)c(/C=N/Nc2nc3ccccc3s2)c2ccccc21` is 3.16 µM (active); for `Cc1ccc(-n2ccc(=O)c(-c3ccnc(SCc4cccc(Cl)c4)n3)n2)cc1` it is 3.55 µM (active).
`CO[C@H]1COC(=O)C/C=C\[C@H](C)COC(=O)[C@@H](C)NC(=O)C/C=C\[C@@H]1C`: the activity, negative = inhibition is -31.5% [at 11.4 µM] (inactive).

Values taken from PubChem BioAssay AID1851 (National Center for Advancing Translational Sciences (NCATS), 2009).
